Where “and” joins values, the source holds several entries; their conditions need not be identical. Identical values can stand only once.

What all share (details): concentration: 10 µM; 24 h
For test [1], the system named is HCC1569. Briefly: cell number relative to DMSO (% of DMSO); higher = more cells (less growth inhibition / toxicity). A digest of the protocol:
(§1)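 Six fields per well were imaged at ×10 after the cells were fixed in 3.7% formaldehyde and stained with a rabbit anti-H1.0 antibody, an AlexaFluor 647 secondary and DAPI. The HCC1569 and TDF cells had been plated at 800 per well in 384-well plates (RPMI, 10% FBS) and treated in triplicate with compounds at 10 µM for 24 h at 37 °C. The values are the median of replicates of H1.0 nuclear intensity or cell number, as percent of the plate control. Smoothing for positional effects was applied to HCC1569 data.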

For test [2], the system named is TDF. Described as above. A digest of the protocol: as §1
In test [3] the test system is TDF. Briefly: H1.0 immunofluorescence intensity relative to DMSO (% of DMSO); higher = stronger H1.0 induction, active = 120 or more. In outline:
as §1

Test [4] concerns HCC1569. Briefly: H1.0 immunofluorescence intensity relative to DMSO (% of DMSO); higher = stronger H1.0 induction, active = 140 or more. In outline:
as §1
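For H1.0 immunofluorescence intensity relative to DMSO in this document: TDF is a line of transformed human dermal fibroblasts of mesenchymal origin.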
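For cell number relative to DMSO in this document: TDF denotes transformed human dermal fibroblasts of mesenchymal origin.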

For the compound `CCCCCCCCCCCCCCCC(O)C(N)CO` (racemic) [DL-erythro-Dihydrosphingosine], the values for the cell number in the test on HCC1569 [1] and in the test on TDF [2] were 102 and 87.8, respectively. Further, the figures for the H1.0 immunofluorescence intensity with TDF [3] and with HCC1569 [4] were 108 (inactive) and 96.9 (inactive), respectively.
Take `CCN(CC)CCOC(=O)C1(C2CCCCC2)CCCCC1.Cl` [Dicyclomine hydrochloride]: the results for the cell number in the test with HCC1569 [1] and in the test on TDF [2] were 100 and 96.7, respectively. The H1.0 immunofluorescence intensity was 99.8 (inactive) with TDF [3] and 93.1 (inactive) in the test with HCC1569 [4].
For `C[C@@H](Nc1ncnc2[nH]c(-c3ccc(O)cc3)cc12)c1ccccc1`, the cell number in the test with HCC1569 [1] was determined as 66; in the test on TDF [2] it was 64.8. The H1.0 immunofluorescence intensity in the test on TDF [3] was 108 (inactive); with HCC1569 [4], 139 (inactive).
As to `Cl.NCCCC(N)(C(=O)O)C(F)F` (racemic) [DL-alpha-Difluoromethylornithine hydrochloride], the cell number in the test with HCC1569 [1] came out at 98.5; with TDF [2] it was 111. Further, the values for the H1.0 immunofluorescence intensity in the test on TDF [3] and with HCC1569 [4] were 94.3 (inactive) and 92.7 (inactive), respectively.
Regarding `O=c1ccn(C2OC(COP(=O)([O-])OP(=O)([O-])O)C(O)C2O)c(=O)[nH]1.[Na+].[Na+]` (stereo not given) [Uridine 5'-diphosphate sodium], the figures for the cell number with HCC1569 [1] and in the test with TDF [2] were 105 and 106, respectively. Also, the H1.0 immunofluorescence intensity with TDF [3] is 95.6 (inactive); in the test on HCC1569 [4], 98.7 (inactive).
The corresponding values for `CC(C[N+](C)(C)C)OC(N)=O` (stereo not drawn) [Carbamyl-beta-methylcholine] are 105, 99.5, 89.1 (inactive) and 108 (inactive).
For `CNC(=O)c1ccccc1Sc1ccc2c(C=Cc3ccccn3)n[nH]c2c1` [Axitinib] the same measures were 67.8, 46.4, 99.1 (inactive) and 134 (inactive).
For `Clc1ccccc1C(c1ccccc1)(c1ccccc1)n1ccnc1` [Clotrimazole] the same measures were 75.1, 69.1, 104 (inactive) and 108 (inactive).
For `CN(C)CCCOC1C(C(O)CO)OC2OC(C)(C)OC21.Cl` (stereo not given) [Amiprilose hydrochloride], the cell number with HCC1569 [1] was 101; in the test with TDF [2], 106. For the same compound, the H1.0 immunofluorescence intensity in the test on TDF [3] is 82.4 (inactive); with HCC1569 [4], 91.5 (inactive).
Turning to `Fc1ccc(Cl)cc1-c1nc(Nc2ccncc2)c2nccnc2n1`, the cell number came out at 98.4 in the test on HCC1569 [1] and 91.6 in the test with TDF [2]. In addition, the H1.0 immunofluorescence intensity was 98.2 (inactive) in the test with TDF [3] and 113 (inactive) with HCC1569 [4].
On to `CC(=O)C1CCC2C3CC=C4CC(OS(=O)(=O)[O-])CCC4(C)C3CCC12C.[Na+]` (stereo not given) [Pregnenolone sulfate sodium], for which the cell number in the test on HCC1569 [1] stood at 105; with TDF [2], 110. Moreover, the figures for the H1.0 immunofluorescence intensity in the test with TDF [3] and in the test with HCC1569 [4] were 95.8 (inactive) and 97.8 (inactive), respectively.
The corresponding values for `CCCCN1CC(O)C(O)C(O)C1CO` (stereo not given) [Miglustat] are 100, 95.6, 97.2 (inactive) and 114 (inactive).
The corresponding values for `Cl.Cl.OCCN1CCN(CCCN2c3ccccc3Sc3ccc(C(F)(F)F)cc32)CC1` [Fluphenazine dihydrochloride] are 92.5, 96.3, 118 (inactive) and 133 (inactive).
In the case of `COc1ccccc1N1CCN(CCN(C(=O)c2ccc(I)cc2)c2ccccn2)CC1.Cl` [p-MPPI hydrochloride], the results for the cell number in the test with HCC1569 [1] and with TDF [2] were 97.4 and 96.3, respectively. Also, the results for the H1.0 immunofluorescence intensity in the test with TDF [3] and in the test on HCC1569 [4] were 96.6 (inactive) and 93.4 (inactive), respectively.
On to `CNC1C(OC2C(OC3C(O)C(O)C(N=C(N)N)C(O)C3N=C(N)N)OC(C)C2(O)C=O)OC(CO)C(O)C1O` (stereo not given) [Streptomycin], for which the cell number was 105 with HCC1569 [1] and 103 in the test with TDF [2]. The H1.0 immunofluorescence intensity in the test on TDF [3] was 96.7 (inactive); in the test on HCC1569 [4], 89 (inactive).
As for `CC12C=CC(=O)C=C1CCC1C2=CCC2(C)C(C(=O)CN3CCN(c4cc(N5CCCC5)nc(N5CCCC5)n4)CC3)CCC12.O=C(O)C=CC(=O)O` (stereo not given), the cell number with HCC1569 [1] is 91.7 and 96.8; in the test on TDF [2], 93.4 and 95.2. The H1.0 immunofluorescence intensity was 95.3 (inactive) and 98.1 (inactive) with TDF [3]; 98 (inactive) and 96.5 (inactive) with HCC1569 [4].
Take `CN(CCOc1ccc(NS(C)(=O)=O)cc1)CCc1ccc(NS(C)(=O)=O)cc1` [Dofetilide]: the cell number came to 98 in the test with HCC1569 [1] and 121 in the test on TDF [2]. For the same compound, the H1.0 immunofluorescence intensity in the test with TDF [3] was 103 (inactive); with HCC1569 [4], 99.5 (inactive).
As for `CCCCCC(O)CC(=O)CCc1ccc(O)c(OC)c1` (stereo not given) [Gingerol], the cell number with HCC1569 [1] came to 99.3; in the test with TDF [2] it was 97.2. Moreover, the H1.0 immunofluorescence intensity in the test on TDF [3] was 92.9 (inactive); in the test on HCC1569 [4] it was 85.8 (inactive).
For `O=C(O)c1cc([N+](=O)[O-])ccc1NCCCc1ccccc1` [5-Nitro-2-(3-phenylpropylamino)benzoic acid] the same measures were 105, 102, 91 (inactive) and 88.1 (inactive).
Regarding `CC(=O)NCC1CN(c2ccc(N3CCOCC3)c(F)c2)C(=O)O1` (stereo not given) [Linezolid], the results for the cell number in the test with HCC1569 [1] and in the test on TDF [2] were 104 and 99.7, respectively. The results for the H1.0 immunofluorescence intensity in the test on TDF [3] and in the test on HCC1569 [4] were 93.4 (inactive) and 110 (inactive), respectively.

Source of the values: the supplement of paper PMC7156485.
